The values below come from publication PMC12136788.

In all, about 5,800 sequences were measured (“enrichment r”: median about 0.68, highest 2% from about 11 on). The sample holds the highest values, similar sequences and a random draw of the others, so the mix is not that of the screen.

T1: UNK ZnF1-6 (called full-length) (human, UniProt Q9C0B0 30-357)
T1 sequence: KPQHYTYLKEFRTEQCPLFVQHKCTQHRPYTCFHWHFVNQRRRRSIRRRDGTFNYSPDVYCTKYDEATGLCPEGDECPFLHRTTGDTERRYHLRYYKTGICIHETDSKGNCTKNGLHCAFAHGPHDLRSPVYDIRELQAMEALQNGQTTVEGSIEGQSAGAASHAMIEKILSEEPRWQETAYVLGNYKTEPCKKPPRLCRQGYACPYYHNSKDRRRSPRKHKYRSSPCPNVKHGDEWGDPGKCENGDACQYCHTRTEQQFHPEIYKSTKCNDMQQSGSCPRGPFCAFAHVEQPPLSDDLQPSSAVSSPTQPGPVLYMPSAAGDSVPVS

B1: chr17:44352837:44352938:+|3pUTR|ENSG00000030582|unk|total|mutant (ssRNA)
RNA: GGGAGUUCUACAGUCCGACGAUCCUGAAGACUCUGCAGCCCUCGGGACCCCACUCGGAGGGUGCCCUCUGCUCAGGCCUCCCCCGCACCUCCCCCUAACCAAAUUCUCCCUGGACCCCAUUCUGAGCUCCCCAUCACCAUGGGCAACAGAGGAUUGAGCAUCA
B2: ENSG00000107863:be:win_1351|CDS|ENSG00000107863|bound_else_gene|NA|bound_elsewhere_windowed (ssRNA)
RNA: GGGAGUUCUACAGUCCGACGAUCGUCCAGAUACGGCAACGCAGUGUGUCCCAAGAAAGACUGGAAGAUUCUGUGCUAAUGAAGUAUUGUCCAAGAAGUGCAUCUCAAGGAGCACUGACGUCUCCAUCUGUUAGUUUUAGUAAUCAACAGAGGAUUGAGCAUCA
B3: chr10:75150949:75151073:+|CDS|ENSG00000156671|unk|FALSE|unique (ssRNA)
RNA: GGGAGUUCUACAGUCCGACGAUCUGUUCGAAGAUUGGACCCAGAAUACUGGAAGACUAUACUGAGUUGUAUAUAUGUUUUUAUAGUAUUUGGAUUUACAUCUUUCAUUAUGGUUAUAGUCCAUGAGCGAGUGCCUGACAUGCACAACAGAGGAUUGAGCAUCA
B4: ENSG00000107863:be:win_4151|CDS|ENSG00000107863|bound_else_gene|NA|bound_elsewhere_windowed (ssRNA)
RNA: GGGAGUUCUACAGUCCGACGAUCAUUCAGCUACUAGUGACUCAACAAAAUCUAAGGGUUCUUGGGGAUCUGGAAAGGAUCAGUAUAGCAGGGAACUGCUUGUGUCCUCCAUCUUUGCAGCUGCUAGUCGCAAGAGGAAGAAGCCAACAGAGGAUUGAGCAUCA
B5: chr2:224001733:224001845:-|CDS|ENSG00000135919|unk|total|mutant (ssRNA)
RNA: GGGAGUUCUACAGUCCGACGAUCGGCCUCUGUGACGCUGCCUUCCAUCUGCUCCCACUUCAAUCCUCUGUCUCUCGAGGAACCCGGCUCCAACACGGGGAUCCAGGUUUUCAAUCAGAUUGUGAAGUCGAGGCCUCAUGACAACAACAGAGGAUUGAGCAUCA
B6: chr12:122341087:122341188:-|CDS|ENSG00000130779|unk|FALSE|bound_elsewhere (ssRNA)
RNA: GGGAGUUCUACAGUCCGACGAUCAGAAUUUGCUGAACUAAAAACACAAAUAGAGAAAAUGAGACUAGAUUACCAACACGAAAUAGAAAAUUUGCAGAAUCAACAAGACUCUGAACGGGCUGCCCAUGCUAAAGAGAUGGAAGCCAACAGAGGAUUGAGCAUCA

The test deals with T1, UNK ZnF1-6 (called full-length). The test is described as follows: nsRBNS (natural sequence RNA bind-n-seq); RBNS binding buffer (assumed for nsRBNS): 25 mM Tris pH 7.5, 150 mM KCl, 3 mM MgCl2, 0.01% Triton X-100, 500 ug/ml BSA, 20 U/ml SUPERase-In, 4 C; UNK is unkempt and MSI1 is Musashi-1; names of the RNAs are library labels; protein concentration not given here; high values mean tight binding.
As to B1, the binding signal was 0.732 enrichment R.

In turn, B2 yielded a binding signal of 4.38 enrichment R.

For B3, the binding signal amounted to 0.389 enrichment R.

B4 yielded a binding signal of 0.489 enrichment R.

B5 gave a binding signal of 0.666 enrichment R.

B6 showed a binding signal of 8.87 enrichment R.
